PubChem BioAssay (NCATS)
Values without a mark were called inactive. Inconclusive results are not listed. Active and inactive are the calls of the source. Unless noted, calls follow the shape of the dose curve; as a rule, active = well fitted curve in the direction sought with a large enough effect; inconclusive = small, poorly fitted or top-dose-only effect, or another doubt; inactive = no such curve, though single readings can be large; an effect the other way counts as inactive or inconclusive.

Target: Guanine nucleotide-binding protein G(i) subunit alpha-1 (Homo sapiens) (UniProt P63096)
Sequence (P63096 whole entry, looked up): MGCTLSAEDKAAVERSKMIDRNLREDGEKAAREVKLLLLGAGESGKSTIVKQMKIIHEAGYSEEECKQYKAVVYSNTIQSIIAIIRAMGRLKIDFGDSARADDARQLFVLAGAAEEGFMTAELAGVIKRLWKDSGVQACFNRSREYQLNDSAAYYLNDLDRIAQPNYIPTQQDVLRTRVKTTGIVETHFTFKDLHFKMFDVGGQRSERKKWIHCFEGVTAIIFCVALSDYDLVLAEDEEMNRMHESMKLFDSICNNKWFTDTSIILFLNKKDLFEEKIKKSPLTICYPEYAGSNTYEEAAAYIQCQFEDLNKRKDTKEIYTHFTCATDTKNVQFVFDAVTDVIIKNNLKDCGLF
Experiment: qHTS Assay for Inhibitors of RGS12 GoLoco Motif Activity (Green Fluorophore) (AID 879); also: potency is read from the fitted curve at half-maximal effect;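 as to activity, negative = inhibition: 0% = labeled peptide with Gαi1 and full inhibition = labeled peptide alone without protein; negative values mean loss of peptide binding seen as reduced polarization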
Conditions: Galphai1/FITC-RGS12 GoLoco peptide, fluorescence polarization; series mostly up to 57.1 µM; activity, negative = inhibition: at the top concentration
Procedure, shortened: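 Fluorescence polarization assay: 50 nM Gαi1 with 10 nM FITC-labeled RGS12 GoLoco peptide in 10 mM Tris pH 7.5, 150 mM NaCl, 0.1 mM GDP, 0.05% NP40, 10 min at room temperature with compound.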

Compound | activity, negative = inhibition | Potency
CCN1C[C@]2(C)CC[C@@H](O)[C@]34[C@@H]5CC6[C@@H](OC)C[C@@](O)([C@H]5[C@@H]6O)[C@@H](C[C@@H]23)[C@H]14 | -8.47% | –
C=CCN1C[C@@H](C)N([C@H](c2ccc(C(=O)N(CC)CC)cc2)c2cccc(OC)c2)C[C@H]1C | -11.8% | –
NC(N)=Nc1ccc2[nH]c3c(c2c1)C[C@]1(O)[C@@H]2Cc4ccc(O)c5c4[C@]1(CCN2CC1CC1)[C@H]3O5 | – | 25.1 µM (active)
C[C@H](N[C@@H](C)CCc1ccccc1)[C@H](O)c1ccc(O)cc1 | 4.46% | –
CCCC[N+]1(C)[C@@H]2CC(OC(=O)[C@@H](CO)c3ccccc3)C[C@H]1[C@H]1O[C@H]12 (some centres not stated) | 2.58% | –
CC(C)(C)NC[C@H](O)c1ccccc1Cl | -4.72% | –

Target: Cytochrome P450 3A4 (Homo sapiens) (UniProt P08684)
Sequence (P08684 whole entry, looked up): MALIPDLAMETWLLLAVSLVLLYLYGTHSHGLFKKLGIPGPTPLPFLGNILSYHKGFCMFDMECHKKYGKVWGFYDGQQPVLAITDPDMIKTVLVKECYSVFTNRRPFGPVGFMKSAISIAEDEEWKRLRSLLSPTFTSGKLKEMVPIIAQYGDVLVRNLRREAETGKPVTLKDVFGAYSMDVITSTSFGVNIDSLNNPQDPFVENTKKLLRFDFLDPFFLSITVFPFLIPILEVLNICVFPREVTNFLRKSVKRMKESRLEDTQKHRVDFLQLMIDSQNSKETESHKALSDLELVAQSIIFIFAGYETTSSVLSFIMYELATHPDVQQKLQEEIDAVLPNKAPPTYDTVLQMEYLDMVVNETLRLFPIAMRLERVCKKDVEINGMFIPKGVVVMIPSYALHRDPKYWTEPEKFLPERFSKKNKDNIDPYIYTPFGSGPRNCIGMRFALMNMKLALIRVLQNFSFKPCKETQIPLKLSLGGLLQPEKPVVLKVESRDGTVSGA
Experiment: qHTS Assay for Activators of Cytochrome P450 3A4 (AID 885); also: nearly all actives have a fitted effect of over 65% in size
Conditions: recombinant CYP3A4, Luciferin-PPXE luminescence, 60 min; series mostly up to 57.1 µM; activity change, positive = activation: at the top concentration
Procedure, shortened: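 20nM CYP3A4 + 25uM Luciferin-PPXE (=KM), 200mM KPO4; cpd 10 min RT; NADPH regen, 60 min RT; stop w/ detection buffer, 20 min; luminescence. Normalized to 57 uM ketoconazole.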

Compound | activity change, positive = activation
C=CCN1C[C@@H](C)N([C@H](c2ccc(C(=O)N(CC)CC)cc2)c2cccc(OC)c2)C[C@H]1C | -55.8%
CCCN1CCc2cccc3c2[C@@H]1Cc1ccc(O)c(O)c1-3 | -34.5%
NC(N)=Nc1ccc2[nH]c3c(c2c1)C[C@]1(O)[C@@H]2Cc4ccc(O)c5c4[C@]1(CCN2CC1CC1)[C@H]3O5 | -74.2%
C=CCN1CCc2cccc3c2[C@@H]1Cc1ccc(O)c(O)c1-3 | -50.3%

Tested on: not listed separately
Experiment: qHTS Assay for Identification of Small Molecule Antagonists for NFkB Signaling Pathway (AID 895; active = well fitted inhibition curve with a large enough effect in the signal ratio, with a control signal flat, not every such curve was filed as active; the % refers to the signal ratio; also: potency is read from the fitted curve at half-maximal effect; as to activity change, negative = inhibition: % is scaled to controls: 0 for no effect and ±100 for the full control effect)
Conditions: NFkB beta-lactamase reporter cells, FRET ratio 460/530; series mostly up to 38.3 µM; activity change, negative = inhibition: at the top concentration
Procedure, shortened: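 ME-180 NFkB-bla cells (beta-lactamase under NFkB response element), plated overnight, treated with compound then 10 pM TNF alpha (about EC50) for 5 hrs at 37 C. LiveBLAzer FRET read at 460/530 nm emission, 405 nm excitation.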

Compound | activity change, negative = inhibition | Potency
CCN1C[C@]2(C)CC[C@@H](O)[C@]34[C@@H]5CC6[C@@H](OC)C[C@@](O)([C@H]5[C@@H]6O)[C@@H](C[C@@H]23)[C@H]14 | -8.18% | –
C=CCN1C[C@@H](C)N([C@H](c2ccc(C(=O)N(CC)CC)cc2)c2cccc(OC)c2)C[C@H]1C | – | 5.01 µM (active)
C[C@H](N[C@@H](C)CCc1ccccc1)[C@H](O)c1ccc(O)cc1 | – | 0.0089 µM [stimulated with 10 pM TNF alpha] (active)

Tested on: not listed separately
Experiment: qHTS Assay for Identification of Small Molecule Agonists for Thrombopoietin (TPO) Signaling Pathway (AID 917); also: % is scaled to controls: 0 for no effect and ±100 for the full control effect
Conditions: TPO signaling pathway reporter cells, agonist qHTS; series mostly up to 38.5 µM; activity, positive = activation: at the top concentration
Procedure, shortened: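 We measured Glycoprotein IIb promoter–luciferase output in IL-3-starved Ba/F3 murine cells expressing the human TPO receptor after 24 hrs at 37 C with compounds and 26 pM TPO.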

Compound | activity, positive = activation
CCN1C[C@]2(C)CC[C@@H](O)[C@]34[C@@H]5CC6[C@@H](OC)C[C@@](O)([C@H]5[C@@H]6O)[C@@H](C[C@@H]23)[C@H]14 | -5.31%
C=CCN1C[C@@H](C)N([C@H](c2ccc(C(=O)N(CC)CC)cc2)c2cccc(OC)c2)C[C@H]1C | -14.4% [at 38.5 µM]
C[C@H](N[C@@H](C)CCc1ccccc1)[C@H](O)c1ccc(O)cc1 | -26.6%
CCCC[N+]1(C)[C@@H]2CC(OC(=O)[C@@H](CO)c3ccccc3)C[C@H]1[C@H]1O[C@H]12 (some centres not stated) | -16.3%
CC(C)(C)NC[C@H](O)c1ccccc1Cl | -14.9%

Tested on: not listed separately
Experiment: qHTS Assay for Identification of Small Molecule Antagonists for Thrombopoietin (TPO) Signaling Pathway (AID 918); also: potency is read from the fitted curve at half-maximal effect; nearly all actives have a fitted effect of over 60% in size
Conditions: TPO-dependent cell signaling reporter, antagonist mode
Procedure, shortened: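 Ba/F3 (murine, hTPO-R, GPIIb-luc reporter); overnight IL-3 withdrawal; cpd + TPO 26 pM final (EC50); 24 h 37 C/5% CO2; Steadylite luminescence after 10 min RT.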

Compound | Potency
CCCN1CCc2cccc3c2[C@@H]1Cc1ccc(O)c(O)c1-3 | 12.6 µM (active)
NC(N)=Nc1ccc2[nH]c3c(c2c1)C[C@]1(O)[C@@H]2Cc4ccc(O)c5c4[C@]1(CCN2CC1CC1)[C@H]3O5 | 12.6 µM (active)
C=CCN1CCc2cccc3c2[C@@H]1Cc1ccc(O)c(O)c1-3 | 10 µM (active)

Target: Muscarinic acetylcholine receptor M1 (Rattus norvegicus) (UniProt P08482)
Sequence (P08482 whole entry, looked up): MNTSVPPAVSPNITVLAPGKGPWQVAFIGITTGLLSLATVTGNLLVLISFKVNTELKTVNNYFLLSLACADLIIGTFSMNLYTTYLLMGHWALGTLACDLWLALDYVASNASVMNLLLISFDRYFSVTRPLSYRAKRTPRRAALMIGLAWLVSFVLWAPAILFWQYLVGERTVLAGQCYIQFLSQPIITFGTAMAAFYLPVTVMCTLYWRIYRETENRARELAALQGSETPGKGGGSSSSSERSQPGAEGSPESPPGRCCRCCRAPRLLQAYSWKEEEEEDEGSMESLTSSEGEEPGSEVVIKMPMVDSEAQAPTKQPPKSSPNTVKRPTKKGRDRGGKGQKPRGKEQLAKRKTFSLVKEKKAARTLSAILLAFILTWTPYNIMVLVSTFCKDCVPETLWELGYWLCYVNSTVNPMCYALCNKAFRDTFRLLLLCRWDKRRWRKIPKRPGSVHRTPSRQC
Experiment: qHTS Assay for Antagonists of Acetylcholine Muscarinic M1 Receptor: Kinetic Measurement of Intracellular Calcium Response (AID 943); also: nearly all actives have a fitted effect of over 75% in size; also: potency is read from the fitted curve at half-maximal effect;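 as to activity change, negative = inhibition: Fluo-4 calcium signal as peak divided by basal fluorescence over 4 min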
Conditions: M1-expressing cells, kinetic intracellular calcium fluorescence; series mostly up to 35.3 µM; activity change, negative = inhibition: at the top concentration
Procedure, shortened: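 Rat M1-CHO cells, 2000/well, overnight → Fluo-4 no-wash dye with probenecid, 1 h 37C → compound 10 min, room temp → basal read 6 s → carbachol EC80 (100 nM) → 4 min kinetic read; peak/basal.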

Compound | activity change, negative = inhibition | Potency
CCN1C[C@]2(C)CC[C@@H](O)[C@]34[C@@H]5CC6[C@@H](OC)C[C@@](O)([C@H]5[C@@H]6O)[C@@H](C[C@@H]23)[C@H]14 | -18.7% | –
C=CCN1C[C@@H](C)N([C@H](c2ccc(C(=O)N(CC)CC)cc2)c2cccc(OC)c2)C[C@H]1C | – | 14.1 µM (active)
NC(N)=Nc1ccc2[nH]c3c(c2c1)C[C@]1(O)[C@@H]2Cc4ccc(O)c5c4[C@]1(CCN2CC1CC1)[C@H]3O5 | – | 3.55 µM (active)
CCCC[N+]1(C)[C@@H]2CC(OC(=O)[C@@H](CO)c3ccccc3)C[C@H]1[C@H]1O[C@H]12 (some centres not stated) | – | 0.141 µM (active)
C=CCN1CCc2cccc3c2[C@@H]1Cc1ccc(O)c(O)c1-3 | -9.56% | –

Target: Muscarinic acetylcholine receptor M1 (Rattus norvegicus) (UniProt P08482)
Experiment: qHTS Assay for Antagonists of Acetylcholine Muscarinic M1 Receptor: Measurement of IP-One Response (AID 944); also: nearly all actives have a fitted effect of over 75% in size; also: potency is read from the fitted curve at half-maximal effect
Conditions: CHO-M1 cells, IP-One HTRF, antagonist mode; series mostly up to 46.1 µM; activity change, negative = inhibition: at the top concentration
Procedure, shortened: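 M1-CHO (rat), 2000 cells/well, overnight recovery; cpd 10 min; carbachol EC80 (200 nM), 30 min, HEPES buffer + 50 mM LiCl pH 7.4; IP-One HTRF, Ex 337, Em 620/665 nm.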

Compound | activity change, negative = inhibition | Potency
CCN1C[C@]2(C)CC[C@@H](O)[C@]34[C@@H]5CC6[C@@H](OC)C[C@@](O)([C@H]5[C@@H]6O)[C@@H](C[C@@H]23)[C@H]14 | -14.7% | –
CCCN1CCc2cccc3c2[C@@H]1Cc1ccc(O)c(O)c1-3 | -16.3% | –
NC(N)=Nc1ccc2[nH]c3c(c2c1)C[C@]1(O)[C@@H]2Cc4ccc(O)c5c4[C@]1(CCN2CC1CC1)[C@H]3O5 | – | 7.94 µM (active)
CCCC[N+]1(C)[C@@H]2CC(OC(=O)[C@@H](CO)c3ccccc3)C[C@H]1[C@H]1O[C@H]12 (some centres not stated) | – | 0.562 µM (active)

Target: Pyruvate kinase (Leishmania mexicana) (UniProt Q27686)
Sequence (Q27686 2-499 E452W): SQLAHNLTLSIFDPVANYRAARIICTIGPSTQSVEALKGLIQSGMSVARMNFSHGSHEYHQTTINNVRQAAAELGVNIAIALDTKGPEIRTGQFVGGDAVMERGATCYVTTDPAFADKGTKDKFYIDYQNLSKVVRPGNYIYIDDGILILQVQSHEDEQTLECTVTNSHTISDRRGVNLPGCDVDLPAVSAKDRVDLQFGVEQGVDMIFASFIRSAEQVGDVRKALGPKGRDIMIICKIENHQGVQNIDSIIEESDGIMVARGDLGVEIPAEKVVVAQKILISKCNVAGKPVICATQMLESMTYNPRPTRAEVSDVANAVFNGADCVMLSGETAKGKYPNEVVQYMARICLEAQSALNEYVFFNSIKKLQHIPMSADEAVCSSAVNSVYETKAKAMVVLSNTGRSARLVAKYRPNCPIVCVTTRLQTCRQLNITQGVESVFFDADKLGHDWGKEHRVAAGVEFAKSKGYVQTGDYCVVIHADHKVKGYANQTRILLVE
Experiment: qHTS Validation Assay for Inhibitors of Leishmania Mexicana Pyruvate Kinase (AID 945);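 also: 0% = DMSO only neutral control wells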
Conditions: purified L. mexicana pyruvate kinase, enzyme activity, E451W mutant enzyme; series mostly up to 57.5 µM; activity change, negative = inhibition: at the top concentration
Procedure, shortened: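 Mutant LmPYK (E451W), 0.2 nM, plus 0.5 mM PEP and 0.1 mM ADP in 50 mM imidazole pH 7.2 containing 0.01% Tween 20 and 0.05% BSA. Incubated 1 h at room temperature; luminescence via PKLight, normalized to DMSO.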

Compound | activity change, negative = inhibition
CCN1C[C@]2(C)CC[C@@H](O)[C@]34[C@@H]5CC6[C@@H](OC)C[C@@](O)([C@H]5[C@@H]6O)[C@@H](C[C@@H]23)[C@H]14 | 7.86%
C=CCN1C[C@@H](C)N([C@H](c2ccc(C(=O)N(CC)CC)cc2)c2cccc(OC)c2)C[C@H]1C | 7.93%
CCCN1CCc2cccc3c2[C@@H]1Cc1ccc(O)c(O)c1-3 | 1.28%
C[C@H](N[C@@H](C)CCc1ccccc1)[C@H](O)c1ccc(O)cc1 | 5.52%
CCCC[N+]1(C)[C@@H]2CC(OC(=O)[C@@H](CO)c3ccccc3)C[C@H]1[C@H]1O[C@H]12 (some centres not stated) | -2.49%
CC(C)(C)NC[C@H](O)c1ccccc1Cl | 3.69%
C=CCN1CCc2cccc3c2[C@@H]1Cc1ccc(O)c(O)c1-3 | 3.41%
